# This is a sample that favours compounds with a hit; in the whole collection about 2.8% have one here.
# PI4K2A block: qHTS for small molecular inhibitors of PI4K2A | Phosphatidylinositol 4-kinase type 2-alpha (Homo sapiens), Q9BTU6 | purified PI4K2A, ADP-Glo luminescence, 1 h; hits give low values | activity change, negative = inhibition, % at 76.9 µM | 0.13% of 420,000 active | AID 1346378, 2018; in the data active means activity change below about -50%; inconclusive means mostly about -30% to -49%;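 further: -100% = wells without enzyme as full effect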
#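 Compounds are screened against recombinant PI4K2A using PI as substrate and ATP, the latter dispensed at 300 microM. Reactions run one hour at ambient temperature before ADP-Glo detection; full inhibition defined by wells lacking enzyme.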
# pAkt inh: HTS Assay for Inhibitors of Akt Phophorylation: Primary Screen; AID 651550, 2012; Neuro2A IGF-stimulated pAkt S473 HTRF, 20 min; hits give low values; activity change, % for hits at 50 µM; 0.32% of 360,000 active; in the data active means activity change below about -80%; inconclusive means mostly about -51% to -80%; further: on the % scale 0 is the no-effect control and ±100 the full control effect
#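 Neuro2A cells (4,500/well, DMEM with 0.5% FBS) were treated with compound at a single 50 µM final concentration, stimulated with 6 nM IGF for 20 min at 37 °C, and lysed. Phospho-Akt Ser473 was read by HTRF as 665/615 ratio ×10^4.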
# DRD3 antagonist: qHTS of D3 Dopamine Receptor Antagonist: qHTS; D3R cells, DiscoveRx beta-arrestin luminescence, antagonist mode; hits give low values; max response, negative = inhibition, %; 2.5% of 360,000 active; AID 652054, 2013; in the data active means max response below about -50%; inconclusive means no clear call, values can overlap the other calls; further: on the % scale 0 is the no-effect control and ±100 the full control effect
#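 Cells expressing the human receptor were seeded at 1500 cells/well, incubated overnight at 37 degrees C in 5% CO2, then exposed to library compounds with dopamine controls for 90 minutes at 37 degrees C before luminescent detection.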
# DRD3 agonist: qHTS of D3 Dopamine Receptor Agonist: qHTS; D(3) dopamine receptor (Homo sapiens), P35462; D3R DiscoveRx beta-arrestin cells, luminescence, 90 min; 0.58% of 410,000 active; max activation, %; in the data active means max activation above about 30%; further: 0% is about no effect
#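 Cells at 1500/well, incubated overnight, then treated with pinned compounds (dopamine as control) for 90 min at 37 degrees C. DiscoveRx reagent added for 30 - 60 minutes at room temperature; luminescence read.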
# LDHA block: qHTS assay for inhibitors of human lactate dehydrogenase; L-lactate dehydrogenase A chain (Homo sapiens), P00338; purified LDHA, NADH/diaphorase-resazurin fluorescence; hits give low values; activity change, % (values are at about 110 or 230 µM); 0.15% of 480,000 active; in the data active means activity change below about -30%; inconclusive means mostly about -25% to -30%;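 further: plate controls were DMSO wells for no effect and wells without enzyme for full effect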
#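 LDH5 2 nM; NADH 0.06 mM, pyruvate 0.2 mM; 200 mM Tris pH 7.4, EDTA, Tween-20; 5 min RT. Detection: diaphorase 0.133 mg/mL + resazurin 37 µM, fluorescence ex540/em590 at 0 and 20 min; normalized to enzyme-free and DMSO wells.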
# RGS4 inh: Inhibitors of Regulator of G Protein Signaling (RGS) 4: qHTS; Regulator of G-protein signaling 4 (Homo sapiens), P49798; Transcreener GDP fluorescence polarization, RGS4-accelerated GTP hydrolysis; Potency, µM (doses to about 114 µM), for the others: at the highest dose activity change, negative = inhibition, usual class: inhibitors; 0.039% of 390,000 active; AID 504845, 2011; active means well fitted inhibition curve with a large enough effect; inconclusive means small, poorly fitted or top-dose-only effect; inactive means no such curve, though single readings can be large or run the other way; further: potency means the concentration at half of the fitted maximal effect; on the % scale 0 is the no-effect control and ±100 the full control effect; nearly all actives have a fitted effect of over 75% in size
# Target sequence (P49798 whole entry, looked up): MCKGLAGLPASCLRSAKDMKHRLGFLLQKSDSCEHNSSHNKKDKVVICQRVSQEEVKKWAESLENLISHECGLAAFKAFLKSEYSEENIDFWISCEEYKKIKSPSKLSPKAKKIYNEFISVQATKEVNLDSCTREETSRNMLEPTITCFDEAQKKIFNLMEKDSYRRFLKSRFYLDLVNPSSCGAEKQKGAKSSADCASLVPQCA
#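 MLSMR compounds (23 nl, pin-transferred) preincubated 10 min at room temperature with a 500nM (2x) first reagent, then RGS4 at 900nM (2x) plus Transcreener GDP mix added; fluorescence polarization (620/688 nm) read before and after 90 min at 30 °C.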
# Starred values were filed as active, the others as inactive; i = inactive; ? = inconclusive; / = no result shown; ! = repeats disagree; [ ] = dose if it differs, or a comment.
SMILES,PI4K2A block,pAkt inh,DRD3 antagonist,DRD3 agonist,LDHA block,RGS4 inh
CCCCN(CC)S(=O)(=O)c1ccc(C(=O)Nc2nnc(-c3cccs3)o2)cc1,-4,i,-57*,1,-3,5%[11.4 µM]
Cc1cc(N)n2nc(-c3ccccc3)cc2n1,-54*,i,-6,-12,-1,-27%
COc1cc2c(cc1OC)C(c1cc3cc(C)ccc3[nH]c1=O)N(C(=O)c1ccco1)CC2 (configuration not stated),-4,i,10,37*,-2,-23%
Nc1nc2c(s1)CCCCCCCCCC2,2,i,-13,5,-9,-7%
CC(C)(C)n1ncc2c(=O)n(CC(=O)c3ccccc3)cnc21,-8,-115%*,56,4,-1,14%
OCC1(CCc2ccccc2)CCN(C/C=C/c2ccccc2)CC1,-4,i,-54*,-23,1,10%
CN(Cc1nc2ccccc2c(=O)[nH]1)C(=O)c1cc(C2CC2)nn1-c1ccccc1,6,i,-60*,2,-2,14%
C[C@H](NC(=O)c1[nH]cnc1C(=O)Nc1ccc(CNC(=O)OC(C)(C)C)cc1)C(=O)OC(C)(C)C,0,i,97,39*,1,?
COc1ccc(CC(=O)OCn2nnc3ccccc3c2=O)cc1,-57*,i,2,4,1,-22%
CC(=O)Oc1oc(-c2ccccc2)nc1/C=N/c1ccccn1,-3,i,-62*,-11,-1,-44%
Cc1c(C(=O)OC(C)C#N)oc2c1ccc1ccccc12 (configuration not stated),/,/,/,/,24,/
COc1ccc(C(CNC(=O)c2oc3ccc(Br)cc3c2C)N2CCCCC2)cc1 (configuration not stated),3,i,-76*,-15,-6,-14%
Cc1nn(C)c(C)c1CCC(=O)Nc1nc(-c2ccc(F)c(F)c2)c(C)s1,/,/,/,/,-15,/
COc1cc(C(=O)Nc2ccc(C)c(S(=O)(=O)N3CCCCCC3)c2)cc(OC)c1OC,/,/,/,/,-3,/
COc1ccc(C(=O)N2CCCC(N3CCN(c4ccccc4F)CC3)C2)c(OC)n1 (configuration not stated),-3,i,-20,38*,-13,-11%[56.9 µM]
CCOc1ccc2c(c1)-c1c(ssc1=S)C(C)(C)N2C,4,i,-52*,0,1,?
Cc1ccc(/C=[N+](\[O-])c2ccccc2C)cc1,/,/,/,/,13,/
Cc1cc(OCC(=O)NC(C)C)c2c(C)cc(=O)oc2c1,/,/,/,/,0,/
CC(=O)Nc1cc(-c2cccc(C(=O)NCCN(C)C)c2)cn2c(-c3ccccc3)cnc12,0,/,-52*,-24,-8,/
O=C(COc1ccc(F)cc1)NCCN1CCCC1,-3,i,-57*,-15,-6,-6%
COc1ccccc1NC(=O)CSC(N)=O,?,i,-107*,4,-5,?
O=C(/C=C/c1cccc(Cl)c1)NCCN1CCOCC1,4,i,-17,-3,-10,12%
CC1=C(Cc2cc3ccc(=O)oc3cc2O)CC(C)(C)CC1,/,/,/,/,7,/
Nc1ncnc2nc(-c3ccccc3)[nH]c12,-19,i,-7,-3,-1,/
COCCn1c(-c2ccc(OC)cc2)nc2c1c(=O)[nH]c(=O)n2CC(C)C,/,/,/,/,-13,/
COc1ccc(NC(=O)N2CCN(c3nc(-c4cccc(OC)c4)cs3)CC2)cc1,6,i,19,51*,-3,-12%
CCOc1ccc(N2C(=O)c3ccccc3NC23CCSC3)cc1 (configuration not stated),/,/,/,/,9,/
CCCCc1ccc(-n2nnnc2SCC(=O)Nc2ccc(NC(C)=O)cc2)cc1,/,/,/,/,-1,/
CCOC(=O)c1ccc(CC(=O)c2ccc(O)cc2O)o1,-7,i,29,32*,-4,-31%

# Bioassay records as filed in PubChem.
